Results: PubChem BioAssay (NCI)
Several values for one entry are separate records, joined by “and”; a condition that tells them apart may be missing. Equal values may be shown once. About 83,000 compounds went through this panel and 20% of them were active in at least one assay; those are over-represented in the sample as a whole.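 48-hour exposure, single concentration, 96-well plates; percent growth endpoint where 0 means no net growth. Active: below 10.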 Activity calls are given as the source filed them.

Each compound was assayed on MDA-MB-468 breast (assay: NCI-60 one-dose screen, 48 h (100 = growth as untreated, 0 = no growth, -100 = all killed)). Details: 10 µM unless noted.

SMILES	growth
CCOC(CN1CCN(CC(C)C(=O)c2ccccc2)CC1)c1ccccc1 (stereo unspecified)	87.2% (inactive)
O=C(Nc1ccc(F)cc1)c1cc2ccccc2cc1O	60.8% (inactive)
O=C1c2cc3c(cc2-c2c1c1ccc(F)cc1c(=O)n2C[C@H](O)[C@H](O)[C@H](O)CO)OCO3	-39.9% (active)
C=CCN=C(N)SCCCCCCSC(N)=NCC=C	84.7% (inactive)
CCc1ccccc1-n1[nH]c(C)c(C=N)c1=O	90.3% (inactive)
O=C(Nc1cccc(-n2cc(-c3ccncc3)c(-c3ccc(Cl)c(O)c3)n2)c1)Nc1ccc(Cl)c(C(F)(F)F)c1	-49.5% (active)
CC(O)c1nc2c(c(=O)n(C)c(=O)n2C)n1C (stereo unspecified)	105% (inactive)
COc1ccc(Nc2cc(C)nc(N3CCN(c4ccnc5cc(Cl)ccc45)CC3)n2)cc1	21.7% (inactive)
O=C(CCCCCCSc1nc(-c2ccccc2)cc(-c2ccc(Cl)cc2)n1)NO	4.78% (active)
Cc1nc2ccccc2c(/C=C/c2ccc(F)cc2)c1C(=O)/C=C/c1ccccc1	17% (inactive)
CCCNS(=O)(=O)c1ccc(Cl)cc1	102% (inactive)
Cc1[nH]c(C2CC(c3ccc(C(F)(F)F)c(F)c3)=NN2c2ccccc2)c(C)c1C(=O)NCC(F)(F)F (stereo unspecified)	86.5% (inactive)
O=C(NNc1ccc(-c2ccccc2)nn1)c1ccc(F)cc1	98.2% (inactive)
O=C(Oc1cccc2cccnc12)c1ccccc1	71.7% (inactive) and 93.1% (inactive)
COc1cc(/C=C2\COc3ccc(O)cc3C2=O)cc(OC)c1	54.1% (inactive)
COc1ccc(-c2nc(N/N=C/c3ccco3)nc(N3CCOCC3)c2C#N)cc1	36% (inactive)
COc1ccc(CCN2C(=O)/C(=C/c3nc(CO)cs3)SC2=S)cc1	27% (inactive)
CC1(C)CC[C@]2(C(=O)O)CC[C@]3(C)C(=CC[C@@H]4[C@@]5(C)CC/C(=N\OCCC#N)C(C)(C)[C@@H]5CC[C@]43C)[C@@H]2C1	106% (inactive)

SMILES	growth
CCC(=O)N1C/C(=C/c2ccc(OC)cc2)C(=O)/C(=C/c2ccc(OC)cc2)C1	-25.6% (active)
Cc1[nH]n(-c2ccccc2)c2nc3nncc3c(-c3ccc(Cl)cc3)c12	95.1% (inactive)
COC(=O)[C@@H]1[C@H]2C[C@H]3c4[nH]c5cc(OC)ccc5c4CCN3C[C@@H]2C[C@H](OC(=O)/C=C/c2ccnc(OC)c2)[C@H]1OC	76.9% (inactive)
COC12C=C/C(=C(/C(=O)OCc3ccccn3)C(=O)CCCCCCCCC3(OC)C=C/C(=C(/C(=O)OCc4ccccn4)C(=O)CCCCCCCC1)O3)O2	-32.5% (active)
Cc1cccc(Cl)c1NC(=O)c1cnc(Nc2cc(N3CCOCC3)cc(S(C)(=O)=O)c2)s1	26.7% (inactive)
Cc1c(O)c(O)cc2c3c(oc12)CC(c1ccc2c(c1)OCO2)CC3=O (stereo unspecified)	93.2% (inactive)
CC(=O)O[C@@]12CO[C@@H]1C[C@H](O)[C@@]1(C)C(=O)[C@H](O)C3=C(C)[C@@H](OC(=O)[C@H](O)[C@@H](NC(=O)OC(C)(C)C)c4ccccc4)C[C@@](O)([C@@H](OC(=O)c4ccccc4)C12)C3(C)C (stereo partly specified)	3.09% (active)
COc1ccc2c(c1)CC/C(=C\c1cncc(Br)c1)C2=O	99.4% (inactive)
N#Cc1cccc(/C(N)=N/C(N)=N/c2nc3ccccc3s2)c1	18.7% (inactive)
CC1(C)C2CC1C1(/C=N\Nc3ccccc3)C(C2)C(C#N)(C#N)C1(C#N)C#N (stereo unspecified)	94.8% (inactive)
COc1ccc(CCCc2c3[n+](cc4c(OC)c(OC)ccc24)CCc2cc4c(cc2-3)OCO4)cc1	1.74% (active)
Brc1ccc2c(c1)c(-c1nc(-c3c[nH]c4ncccc34)cs1)cn2CCCN1CCCCC1	-15% (active)
Brc1ccsc1Br	103% (inactive)
COc1ccc(/C=C2\N=C3SC=C(N)N3C2=O)cc1	-31.9% (active)
COc1ccc2c(c1)C1(C(=O)N2)C(C#N)=C(c2ccccc2)Nc2c1c(-c1ccccc1)nn2-c1ccccc1 (stereo unspecified)	76.5% (inactive)
Cc1nnc(-n2c(O)cc(=O)n(-c3ccccc3)c2=S)nc1/C=C/c1ccc(N(C)C)cc1	25.8% (inactive)
OCCn1cc(-c2nc(-c3c[nH]c4ncccc34)cs2)c2ccccc21	4.37% (active)
Cc1nc(S(=O)(=O)c2ccccc2)c(S(=O)(=O)Cc2ccc([N+](=O)[O-])cc2)o1	78.1% (inactive)
